Screens from PubChem.
NS1 inh: blocks influenza NS1 protein function | Potency, µM (doses to about 46.1 µM), for inactives: at the highest dose activity, positive = more growth | 270,000 tested, 0.4% active; calls by dose curve; note: potency is the fitted concentration of half-maximal effect; actives are rising curves; nearly all actives have a fitted effect of over 50% in size
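Growth recovery, yeast-based: influenza A NS1 expressed in S. cerevisiae causes slow growth, and suppressors are detected by OD600. The parent strain without NS1 is used as positive control.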
CHX counter: counter-screen for Shiga toxin inhibitors: cycloheximide protein synthesis inhibition | AID 2314 | max response, % | cell reporter, cycloheximide protein synthesis inhibition counterscreen | 300,000 tested, 12% active; in the data active = max response mostly above about 13%, no sharp cut-off; inactive = mostly below about 14%; note: read at 38.3 µM for the half of the compounds with a filed dose; 0% is about no effect
Shiga toxin inh: inhibitors of Shiga toxin in Vero cells; inhibition, % at 38.7 µM; Vero cells, Shiga toxin protein synthesis inhibition reporter; 290,000 tested, 9.2% active; in the data active = inhibition mostly above about 28%, no sharp cut-off; inactive = mostly below about 43%; note: 0% is about no effect
Pf growth 96h: inhibits malaria parasite growth, 96 h. Potency, µM (series often up to 28.7 µM), for inactives: at the top dose activity change, negative = inhibition, most hits filed as inhibitors. 320,000 tested, 6.9% active. P. falciparum luciferase reporter growth, 96 h; note: potency is the fitted concentration of half-maximal effect; % is set by controls: 0 for no effect and ±100 for the full control effect
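Parasite growth measured via integrated firefly luciferase reporter in P. falciparum. Infected erythrocytes at 2% hematocrit, 0.05% parasitemia final were treated 96 hours at 37 C under 5% CO2, and luminescence was read.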
Pf growth 48h: P. falciparum growth inhibition at 48 hours (one generation) | AID 504832 | Potency, µM (titrated, usually from 28.7 µM), inactives show at the top dose activity change, negative = inhibition, most hits filed as inhibitors | P. falciparum luciferase growth in erythrocytes, 48 h | 310,000 tested, 5.9% active; note: potency is the fitted concentration of half-maximal effect; % is set by controls: 0 for no effect and ±100 for the full control effect
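Erythrocytes infected with P. falciparum carrying an integrated firefly luciferase reporter (2% hematocrit, 0.1% parasitemia final) were exposed to compounds in RPMI 1640 with 0.5% Albumax at 37 C, 5% CO2. Growth inhibition was scored as reduced luminescence.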
An asterisk follows results filed as active; ? = inconclusive; / = no result shown; + = active, no number. This is a sample that favours compounds with a hit; in the whole collection about 21% have one here. Unless noted, calls come from the whole dose curve; as a rule, active = well fitted inhibition curve with a large enough effect; inconclusive = small, poorly fitted or top-dose-only effect, or another doubt; inactive = no such curve, though single readings can be large or run the other way.

SMILES	NS1 inh	CHX counter	Shiga toxin inh	Pf growth 96h	Pf growth 48h
O=C(NC1CCSc2ccccc21)c1ccccc1Br (centres undefined)	-28%	24*	23*	?	29%
c1ccc2c(c1)Cc1cc3ccccc3nc1-2	-52%	26*	62*	-130%	-93%
Cc1ccc(/C=C2/NC(=O)N(c3ccccc3)C2=O)o1	-24%	32*	90*	-6%	104%
Cc1ccc2cc(CN(CC(C)C)S(=O)(=O)c3cccc4nonc34)c(=O)[nH]c2c1	19%	-11	-7	10µM*	?
Nc1nonc1C(=O)N/N=C/c1ccc(-c2cccc(C(=O)O)c2)o1	/	29*	51*	?	25%
O=C(O)c1cccc(Nc2ncnc3ccccc23)c1	2%	-2	-8	?	45%
O=C1c2oc3ccccc3c(=O)c2C(c2cccc(Br)c2)N1Cc1ccco1 (centres undefined)	-74%	11	-5	0.37µM*	4%
COc1ccccc1N1CCN(/N=C/c2cc(OC)c(O)c(OC)c2)CC1	28%	3	24	10%	-16%
C=CCN=C1S/C(=C\c2ccc(Cl)cc2)C(=O)N1CC=C	-32%	13	49*	12%	?
CCOC(=O)CNc1c(-c2ccccc2)nc2ccc(Cl)cn12	-37%	7	25	93%	40%
Clc1cccc(Nc2ncnc3c2cnn3-c2ccccc2)c1	-105%	40*	45*	?	-69%
O=C(NCCCCCCNC(=O)c1ccccc1O)c1ccccc1O	8%	10	8	?	8.3µM*
CSc1ccccc1NC(=O)CN(C)Cc1cc(=O)n2ccsc2n1	/	-1	-2	-7%	1%
Cc1ccc(S(=O)(=O)NCc2ccc(C(=O)NCCN(Cc3ccccc3)C(C)C)cc2)cc1	/	4	-22	?	?
Cc1onc(-c2ccccc2)c1C(=O)NNC(=S)NC(=O)/C=C/c1cccs1	-9%	-7	-8	?	23%
COc1ccc(CC(=O)NCC(=O)N/N=C/c2sccc2C)cc1	3%	-3	-1	21%	2%
CCOC(=O)c1c(C)oc2c1c(C=NCCC(=O)O)c(O)c1ccccc12	/	7	43	-12%	-5%
O=C(Nc1ccc(-c2noc(CCc3ccccc3)n2)cc1)c1ccco1	-88%	58*	85*	?	?
Cc1nn(CC(=O)N2CCOCC2)c(=O)c2nn(-c3ccccc3)c(C)c12	-3%	-4	-1	29%	35%
Cc1nnc(SCC(=O)N(C)C2CCCCC2)s1	5%	11*	34	-3%	46%
COc1cccc(-c2nn(-c3ccc(C)cc3)cc2C(=O)NCC(c2cccs2)N2CCOCC2)c1 (centres undefined)	/	/	/	?	3.3µM*
CC1CCN(C(=O)CCc2nnc3ccc(NCCCN4CCCC4=O)nn23)CC1	-3%	11	7	?	-3%
COc1cc(C(O)P(=O)(OCCC(C)C)c2ccc(N(C)C)cc2)cc(OC)c1OC (centres undefined)	2%	3	-1	?	-24%
CC(C)CCC(CCNCc1ccccn1)c1ccc(Cl)cc1 (centres undefined)	-4%	-2	-6	3.3µM*	3.3µM*
Cc1cc(C(=O)COC(=O)c2ccco2)c(C)n1Cc1ccco1	/	-2	-12	57%	134%
SMILES	NS1 inh	CHX counter	Shiga toxin inh	Pf growth 96h	Pf growth 48h
c1ccc(CCc2ccccc2-c2nc(-c3cccnc3)no2)cc1	-57%	3	-9	?	13µM*
O=c1c(-c2ccc3c(c2)OCCO3)coc2cc(O)cc(O)c12	-91%	37*	73*	5%	91%
CCOc1ccc(NC(=S)Nc2ccc(C)c([N+](=O)[O-])c2)cc1	-3%	-5	-10	2.1µM*	/
O=C(Nc1ccc2nc[nH]c2c1)c1ccco1	0%	30*	71*	135%	81%
CCCn1c(CNC(=O)c2ccccc2)nc2ccccc21	-10%	-3	2	2.9µM*	2%
COc1cccc(NC(=S)/C(=C(\[O-])c2ccc([N+](=O)[O-])cc2)[n+]2ccccc2)c1	/	24*	66*	-13%	0%
COc1ccc(-c2cc(-c3ccccc3)no2)cc1	/	/	/	199%	-3%
